# According to the supplement of paper PMC10105736:
# A number with no mark means an inactive call.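 How the source made its calls: active = MAPPIT score above the 99th percentile of random reference set scores in the same batch; inactive = at or below it.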
# B1: swa (protein)
# chain: MSLQDESFPTDELFDQLNNLSSSGARNTWFAEHHKPAVFERDTAPFLEICYADPDFDADGDVANKSAKTCVSDPVGRDQEDEDDYDEDVDGDDHKLGCEKAPLGSGRSSKAVSYQDIHSAYTKRRFQHVTSKVGQYIAEIQAQDQKRRNVKFAGFQRVNSMPESLTPTLQQVYVHDGDFKVDKNCQTHSNSDSNYNSNSNNSSSSFDRLLAENESLQQKINSLRVEAKRLQGFNEYVQERLDRKTDDFVKMKCNFETLRTELSECQQKLRRQQDNSQHHFMYHIRSATSAKATQTDFLVDTIPASGNVLVTPHPLGDLTYNSSKGSIELALLSVAPSARVAQNPVQVQRAIHPQSLDFSSVSTEADGSGSGEHRVETSSRALVRRTPAPNNSETSQPSSNDSAIEVEAHEEERPSSRRQWEQQGELISPRQWGQHEGMYYFDKRNNRVIEVMGFNISQGRNQSHDTIHNQSINDSQTRLLVHSMSMSHLEAHDHFRSKRTTLGSRMLRFLGPCVRCRNGDPLNRSNVTYKDGLPAMPEEEFVDQRNQR
# B2: Fcp3C (protein)
# chain: MDGAKAEVFSVSVDTKMGAFKNSLLLLTLLLAIHLEASKIVYKKPLYGNSNIIKDKRIKTKPVKLETSTMSSTGVASSSTTAEEDWPTAVEFVIMTTPASELEASTETIGNNGTTETTVGEAPIIGSSEGSTRSMEPTTASPLMSTNPSSSSSLVSTIPLPPTAGLPVQDNQPVPCTCGVFLSSQIPNGLPTKPLIHQELDHMFPCNAIGRKQCQTKCLETIVQHLPNSANIVCSALGHDCHKERAYLFIKNCHNQWVNTNLQAGREYCCRSGVPYRCPLMG
# B3: Pgd (protein)
# chain: MSGQADIALIGLAVMGQNLILNMDEKGFVVCAYNRTVAKVKEFLANEAKDTKVIGADSLEDMVSKLKSPRKVMLLVKAGSAVDDFIQQLVPLLSAGDVIIDGGNSEYQDTSRRCDELAKLGLLFVGSGVSGGEEGARHGPSLMPGGHEAAWPLIQPIFQAICAKADGEPCCEWVGDGGAGHFVKMVHNGIEYGDMQLICEAYHIMKSLGLSADQMADEFGKWNSAELDSFLIEITRDILKYKDGKGYLLERIRDTAGQKGTGKWTAIAALQYGVPVTLIGEAVFSRCLSALKDERVQASSVLKGPSTKAQVANLTKFLDDIKHALYCAKIVSYAQGFMLMREAARENKWRLNYGGIALMWRGGCIIRSVFLGNIKDAYTSQPELSNLLLDDFFKKAIERGQDSWREVVANAFRWGIPVPALSTALSFYDGYRTAKLPANLLQAQRDYFGAHTYELLGQEGQFHHTNWTGTGGNVSASTYQA
# Legend:
# Assay in all cases: MAPPIT interaction score (arbitrary units); higher = stronger binary interaction signal, active = hit call of the paper
# [1] = molecular target: yip2; conditions: MAPPIT configuration: N-N; pair source set: Curagen_high_conf
# [2] = molecular target: tup; conditions: MAPPIT configuration: N-N; pair source set: Curagen_low_conf
# [3] = molecular target: up; conditions: MAPPIT configuration: N-N; pair source set: RRS
# 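Further: HEK293T cells with Epo stimulation, STAT-responsive firefly luciferase reporter, fold induction versus unstimulated cells divided by the larger fold induction of two negative controls lacking either bait or prey.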
binder,measurement,setting,value
B1,MAPPIT interaction score,[1],1.92
B2,MAPPIT interaction score,[2],-0.265
B3,MAPPIT interaction score,[3],0.146
